The panel holds about 83,000 compounds, 20% with a hit somewhere; the sample as a whole holds those more often.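 The test compound was applied at a single concentration to cells in 96-well plates for 48 hours, and percent growth was recorded.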 Calls of active or inactive are those of the source.

In the assay the test system is M14 melanoma. Kind of assay: NCI-60 one-dose screen, 48 h (100 = growth as untreated, 0 = no growth, -100 = all killed). The note with it: 10 µM unless noted. On the procedure:
Growth inhibition of the M14 human tumor cell line is measured as a screen for anti-cancer activity. Cells are grown in 96 well plates and exposed to the test compound for 48 hours. Compounds are tested at a single concentration, which is 10^-5 M for most compounds. The reported endpoint is percent growth (GI% or GIPRCNT), where numbers from 0 - 100% represent growth inhibition, and numbers from -100% - 0 represent cell death. For example, a value of 40 represents 60% growth inhibition. A value of 0 means no net growth occurred over the course of the experiment. A value of -40 indicates 40% of cells at the beginning of the experiment died by the end of the experiment. A value of -100 means all cells are dead at the end of the experiment.
NCI-60 Human Tumor Cell Lines Screen was performed using the standard one-dose NCI protocol, which is described in more detail at https://dtp.cancer.gov/discovery_development/nci-60/default.htm.
Compounds with GIPRCNT values below 10 were considered active. Activity score was based on GIPRCNT using the following formula: […]
Score is 0 for GIPRCNT values of 100 or above, 50 for GIPRCNT values of 0, and 100 for GIPRCNT values of -100.
For `CC1=CC(=Nc2ccc(N(C)C)cc2)C=C(C)C1=O`, the growth is 91.9% (inactive). As for `O=Cc1ccc(O)c(O)c1`, the growth was 94.5% (inactive). Regarding `CCCc1cccc(CCC)c1NC(=O)Nc1cc(Cl)cc(Cl)c1`, the growth was 101% (inactive). As to `Cc1ccc(C2CCCCC2)cc1Br`, the growth was 98.6% (inactive). Take `Cc1[nH]nc(C(N)=O)c1[N+](=O)[O-]`: the growth was 90.4% (inactive).

With `CCCCCCCCCCCCSC1=C(Cl)C(=O)C(OC)=C(OC)C1=O`, the growth was 64.1% (inactive). As for `CCCNS(=O)(=O)c1ccc(Cl)cc1`, the figure is 101% (inactive); as for `O=C1C=C[C@H](O)[C@@]2(CO)O[C@@H]12`, 85.9% (inactive).

Consider `Clc1ccc(C(SCc2ccccc2)SCc2ccccc2)cc1`, for which the growth is 88.2% (inactive).

Turning to `CCOC(=O)c1cc(C)[nH]c(=O)c1C#N`, the growth is 102% (inactive). As for `Cc1cc(Nc2ccc3c(c2)OCO3)c2cc3c(cc2n1)OCO3`, the figure is -16.7% (active). For `O=C1Nc2ccccc2/C1=C\c1ccccc1O`, the growth was 85.6% (inactive). As for `COc1cc(C(=O)O)c(O)c(C(C)(C)C)c1`, the figure is 105% (inactive); as for `COc1cccc(C(=O)O)c1OC`, 103% (inactive). Turning to `O=C(O)CSCC(=O)Nc1cc(C(F)(F)F)ccc1Cl`, the growth is 103% (inactive). Then `COc1ccc(Br)c(C=O)c1`, with 46.1% (inactive); and `CCC(C)C1CCC(O)CC1` (stereo not given), with 99% (inactive).

`Oc1cccc(CNC2CCCCC2)c1`: the growth is 99.9% (inactive). Then `CCCCCCCCCCCCCCCCCCSC(=N)N`, with 60% (inactive); and `Cc1cccc2ccccc12`, with 97.7% (inactive); and `C[C@H](CCC[C@H](C)OS(=O)(=O)c1ccccc1)OS(=O)(=O)c1ccccc1`, with 106% (inactive). Then `CC(=O)c1cc(O)ccc1O`, with 101% (inactive).

For the compound `NC(=O)OCCO`, the growth is 94.6% (inactive). In the case of `OC1Cc2ccccc2C1`, the growth is 94.9% (inactive). As for `Cc1ccc(C)c(CN(C)C)c1O`, the figure is 105% (inactive); as for `CC(C)Sc1ncnc2nc[nH]c12`, 105% (inactive). As for `Nc1nc(Cl)cc(Cl)n1`, the figure is 96.4% (inactive); as for `C=COC(=O)CCOCC(CC)CCCC` (stereo not given), 99.9% (inactive); as for `Cc1ccc(C(C)C)c(OCC(=O)O)c1`, 108% (inactive). As to `Cc1cc(Cl)cc(Cc2cc(Cl)cc(C)c2O)c1O`, the growth was 14.2% (inactive). As for `COc1ccc(C)cc1NC(=O)SC(C)C`, the figure is 110% [100 µM] (inactive); as for `CN1CCCN(C(c2ccccc2)c2ccc(Br)cc2)CC1` (stereo not given), -8.62% (active). Consider `CCN1CCCC(N2c3ccccc3Sc3ccccc32)C1` (stereo not given), for which the growth is 99.8% (inactive). Consider `COc1cccc2c1Cc1ccccc1-2`, for which the growth was 102% (inactive). With `CCCCNc1ccc(-c2ccc(NCCCC)cc2)cc1`, the growth is 71.7% (inactive). In the case of `CN1C(=O)NC(c2ccc(Cl)cc2)(c2ccc(Cl)cc2)C1=O`, the growth was 100% (inactive).

As to `O=S(=O)(O)c1ccc(O)c(C2CCCCC2)c1`, the growth was 101% (inactive). For the compound `O=S(=O)(O)c1cccnc1`, the growth is 140% (inactive).

As for `CC(=O)C[n+]1ccc(C)cc1Sc1ccccc1C`, the growth is 90.7% (inactive). Then `ON1CCCC1`, with 104% (inactive).

For the origin of these results see PubChem BioAssay (NCI).
